Reference: PubChem BioAssay
Calls of active or inactive are those of the source.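 The calls were made as follows: active = inhibition above the hit cutoff set in the earlier primary screen (cut at about 27% in these data); inactive = the rest.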

What follows are compounds tested against Protein phosphatase methylesterase 1 (Homo sapiens) (UniProt Q9Y570) (assay: human PME-1 methylesterase inhibition confirmation – biochemical, fluorescence polarization, FP-Rh probe, triplicate (AID 2171;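 also: 0% = enzyme with DMSO and 100% = wells lacking PME-1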)). Details: recombinant PME-1, FP-Rh probe fluorescence polarization; at 5.9 µM; stronger effect = higher value.
Chain of Protein phosphatase methylesterase 1 (Homo sapiens) (Q9Y570 whole entry, looked up): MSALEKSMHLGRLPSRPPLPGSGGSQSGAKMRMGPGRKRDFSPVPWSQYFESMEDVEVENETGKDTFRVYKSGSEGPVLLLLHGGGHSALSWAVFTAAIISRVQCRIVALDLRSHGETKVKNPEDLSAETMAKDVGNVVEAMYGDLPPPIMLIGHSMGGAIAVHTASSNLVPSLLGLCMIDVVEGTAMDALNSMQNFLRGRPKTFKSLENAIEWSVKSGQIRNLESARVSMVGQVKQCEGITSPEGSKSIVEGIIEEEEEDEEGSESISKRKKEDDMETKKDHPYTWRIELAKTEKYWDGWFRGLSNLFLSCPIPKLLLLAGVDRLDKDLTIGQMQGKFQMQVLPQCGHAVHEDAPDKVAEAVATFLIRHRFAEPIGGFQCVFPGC

inhibition, active:
Cc1ccc(OCCn2cc(/C=N/NC(=O)c3ccncc3)c3ccccc32)cc1 33.5%
COc1cc(/C=N\Nc2nc3ccccc3o2)cc(OC)c1OC 31.4%
Cn1c(=O)c(NCCO)c2c3c(cccc31)C(=O)c1ccccc1-2 134%
O=[N+]([O-])c1cc(Br)c(O)c(/C=N/Nc2nnnn2-c2cccc3ccccc23)c1 43.7%
Fc1cccc2sc(Nc3nc4cc5c(cc4s3)OCO5)nc12 76.3%
COc1cc(/C=C/c2ccc3cccc(O)c3n2)ccc1O 53.6%
CCN(CC)C(=S)Sc1c(-c2ccccc2)c2cc(Cl)ccc2[nH]c1=O 39.7%
COc1ccc(S(=O)(=O)N(C)C)cc1NC(=O)Cc1c[nH]c2ccccc12 85%
COc1cccc(NC(=O)Nc2nnc(N3CCCCC3C)s2)c1 (stereo not given) 50.6%
Cc1ccc(N/N=C(\C#N)C(N)=S)c(C)c1 57.9%
O=C(O)COc1ccccc1/C=N/Nc1ccc(S(=O)(=O)Nc2ccc(Cl)cc2)cc1[N+](=O)[O-] 62.7%
Cn1c(N/N=C/c2c[nH]c3ccccc23)nc2ccccc21 28.6%
CCc1nnc(NC(=O)c2sc3nc4cc(C)ccc4cc3c2N)s1 31.8%
COc1cc(/C=C/c2ccc3cccc(O)c3n2)c(Br)cc1O 27.5%
Cc1cc(NS(=O)(=O)c2ccc(Nc3nc(-c4sc(NC(=O)c5ccccc5)nc4C)cs3)cc2)no1 70.6%
Cc1cccc2c(N=O)c(O)[nH]c12 54.3%
O=C(O)c1cc(NN=C2c3ccccc3-c3ccccc32)ccc1Cl 41.9%
O=c1c2ccccc2nc(/C=C/c2c[nH]c3ccccc23)n1CCO 58.5%
Nc1ccc(Nc2nc3ccccc3[nH]2)cc1 43.7%

inhibition, inactive:
CCc1ccc2nc(SCC(=O)N3CC(=O)Nc4ccccc43)c(C#N)cc2c1 15.3%
CCN(CC)S(=O)(=O)c1ccc(Cl)c(NC(=O)COC(=O)c2ccc(O)cc2)c1 24.9%
Nc1c(C(=O)Nc2ccccc2F)sc2nc(-c3ccco3)ccc12 19.9%
N#CCSc1nc2c(cc1C#N)CCCCCC2 22.3%
O=C(O)CSc1cc(NS(=O)(=O)c2ccc(Br)cc2)c2ccccc2c1O 3.78%
COc1ccc(/C=C/c2c(-c3ccc(OC)cc3)oc3cccnc23)cc1 24.5%
COc1cccc(Oc2ccc(S(=O)(=O)N3CCCC3)cc2[N+](=O)[O-])c1 21.4%
COc1cccc(-c2nc(NC3CCCC3)c3ccccc3n2)c1O 13.3%
O=C(N/N=C/c1c[nH]c2ccccc12)c1cc(-c2cccc3ccccc23)n[nH]1 2.43%
O=C1c2cccc3c(N4CCCCC4)ccc(c23)C(=O)N1c1cccc(O)c1 -13.8%
Cc1cccc2cc(C#N)c(SCC#N)nc12 3.95%
Oc1ccc(Br)cc1-c1nc2cnccn2c1NC1CCCC1 21.4%
COc1ccc(NS(=O)(=O)c2ccc3oc(Nc4ccc5c(c4)OCCO5)nc3c2)cc1 12.1%
O=C(Nc1ccc([N+](=O)[O-])cc1)Nc1ccc2[nH]c(=O)[nH]c2c1 -15.6%
Cc1cccnc1Nc1nc(-c2ccc(O)c(O)c2)cs1 14.8%
O=C(N/N=C\c1ccc(COc2ccc([N+](=O)[O-])cc2)o1)c1cccc(Cl)c1 9.99%
CCN(CC)c1ccc(-c2nn3c(-c4ccccc4OC)nnc3s2)cc1 22.1%
COc1cccc(NC(=O)Nc2ccc3c(c2)N(C)C(=O)CS3)c1 9.42%
Cc1ccc(C)c(NC(=O)COC(=O)c2cc3ccccc3oc2=O)c1 22.3%
O=c1ccc2ccc(Oc3ccc([N+](=O)[O-])cc3[N+](=O)[O-])cc2o1 25.6%
O=C(CCCSc1ccccc1)Nc1nc(-c2ccco2)c(-c2ccco2)s1 6.79%
